These results are taken from PubChem BioAssay (NCI).

Molecules are shown by their SMILES. Several values for one entry are separate records, joined by “and”; a condition that tells them apart may be missing. Identical values can stand only once. This is part of a sample that, as a whole, favours compounds with a hit. Of some 79,000 tested, about 15% had one in any assay. Activity calls are given as the source filed them. Rule as the data show it: active = growth inhibition above about 70%; inactive = the rest.

The nature of the experiment: NCI Yeast Anticancer Drug Screen. Data for the rad50 strain (AID 155).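 Also: 0% = growth of vehicle-only cultures of the same strain.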 As to conditions: S. cerevisiae rad50 strain growth inhibition; at 5.0 µM (retest, dose inferred, filed as 0.5); hits give high values. The essentials:
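Cells are treated with compound, grown, and their growth is then scored against vehicle-only cultures of the same repair-deficient yeast strain.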
As to `CS(=O)(=O)SCc1ccc([N+](=O)[O-])cc1`, the growth inhibition is 20% (inactive).
Then `Cc1csc(=S)n1OC(=O)NC1CCCCC1`, with 94% (active); and `CCOc1ccc(NC(=O)C2=C(C)NC(C)=C(C(=O)Nc3ccc(OCC)cc3)C2c2cccc([N+](=O)[O-])c2)cc1`, with -10% (inactive); and `CC(C)(C)N=C(NO)c1ccccc1`, with -6% (inactive).
The value for `CCCCC/C(=C(\C#N)C(=O)OCC)c1ccccc1` was 7% (inactive); that for `O=C(NCCCl)Sc1ccc(Cl)cc1` was -166% (inactive).
The value for `O=C1Nc2ccc(Br)cc2C1=Nc1ccc2c(c1)OCO2` was 47% (inactive).
As for `CCC(C)OC(=O)Nc1ccc(C)c(NC(=O)OC(C)CC)c1` (centres undefined), the growth inhibition is 4% (inactive).
Then `O=C(O)c1cc2ccc(Cl)cc2c(O)c1C1=CCCCC1`, with 33% (inactive).
The value for `CN(C)Cc1cc(N=Nc2ccc(Cl)cc2)ccc1OC(=O)c1ccccc1` was -10% (inactive).
The value for `CN1CCN(C(=O)/C=C/C(=O)c2ccccc2)CC1` was 9% (inactive).
Turning to `CCCC/C=C/C(C)(C(=O)OCC)C(=O)OCC`, the growth inhibition is 10% (inactive).
The value for `Cc1nc(-c2cc3cc([N+](=O)[O-])ccc3oc2=O)cs1` was 17% (inactive); that for `Cc1nc2ccccc2nc1NNc1ccccc1` was 17% (inactive); that for `CN(C)[C@@H]1C(=O)C(C(N)=O)=C(O)[C@@]2(O)C(=O)C3=C(O)c4c(O)cccc4C[C@H]3C[C@@H]12` was 7% (inactive).
With `COc1ccc(NC(=O)CC2SC(=Nc3ccccc3C)NC2=O)c([N+](=O)[O-])c1` (centres undefined), the growth inhibition was 0% (inactive).
Then `COc1cc(O)c2c(c1O)C(=O)c1cc(C)ncc1C2=O`, with 9% (inactive).
As for `CSc1nnc(SC)nn1`, the growth inhibition is 51% (inactive).
As to `COc1cc(/C=C2\CCC/C(=C\c3ccc(O)c(OC)c3)C2=O)ccc1O`, the growth inhibition is 13% (inactive).
Then `CN(C)CCNC(=O)c1cccc2cc([N+](=O)[O-])ccc12`, with 38% (inactive); and `CCC(C)(C)c1ccc(Oc2cccc(C(=O)O)c2)cc1`, with -2% (inactive).
Then `CCCCCCSc1ncnc2[nH]ncc12`, with -1% (inactive); and `CC(=O)Nc1ccc(/C=C/[N+](=O)[O-])cc1`, with -66% (inactive); and `CCOC(=O)c1[nH]n(-c2ccccc2)c(=O)c1C=NC(=S)C(N)=S`, with -36% (inactive).
The value for `CCCC(O)C1CC(C(C)C)CCC1C` (centres undefined) was 0% (inactive).
Consider `O=[n+]1c2ccccc2n([O-])c2cc(Br)ccc21`, for which the growth inhibition is 96% (active).
As for `CN(C)CCNC(=O)c1cccc2c1Oc1c(cccc1[N+](=O)[O-])O2`, the growth inhibition was 29% (inactive).
The value for `Nc1ncc(-c2ccc(Br)cc2)s1` was 51% (inactive); that for `Cc1cc2cc3cc(C)c(N)cc3nc2cc1N` was 94% (active).
Then `CC12C(=O)OC(=O)C(c3ccccc31)c1ccccc12`, with 43% (inactive); and `c1ccc2c(OCC3CO3)cccc2c1` (centres undefined), with 36% (inactive); and `CCOC(=N)c1ccc(O)c(OC)c1`, with -2% (inactive).
Then `Nc1cc(N)c(N=Nc2cccc3c(S(=O)(=O)O)cccc23)cc1N=Nc1cc([N+](=O)[O-])ccc1O`, with 46% (inactive); and `COC(=O)Oc1cc(Cl)c(Cl)cc1Cl`, with 4% (inactive); and `O=C(O)C1CC(c2ccccc2)=NN1c1ccccc1` (centres undefined), with 27% (inactive).
For `COc1cc([C@@H]2c3cc4c(cc3[C@@H](Nc3ccc(NC(=O)c5cc([N+](=O)[O-])cn5C)cc3)[C@H]3COC(=O)[C@H]23)OCO4)cc(OC)c1O`, the growth inhibition is 92% (active) and 96% (active).
For `O=C(O)c1ccccc1/C=N/N=C1c2ccccc2-c2ccccc21`, the growth inhibition was 10% (inactive).
The value for `O=C1CC(=O)c2ccccc21` was 3% (inactive).
On to `Nc1ncnc2c1ncn2C1OC(CO)CC1O` (centres undefined), for which the growth inhibition is 63% (inactive) and 14% (inactive).
